This is an account of results in PubChem BioAssay (NCATS).

SMILES strings stand for the structures. “And” between values parts separate entries of the source, which are not always exact repeats. Identical values can stand only once. A number with no mark means an inactive call. Inconclusive results are not listed. The source made the active and inactive calls. Unless noted, calls come from the whole dose curve; as a rule, active = well fitted curve in the direction sought with a large enough effect; inconclusive = small, poorly fitted or top-dose-only effect, or another doubt; inactive = no such curve, though single readings can be large; an effect the other way counts as inactive or inconclusive.

Experiment [1] is described as follows: S16 Schwann cell PMP22 intronic element firefly luciferase assay (AID 624032). Note: nearly all actives have a fitted effect of over 30% in size. Note: potency is the fitted concentration of half-maximal effect. The note with it: S16 rat Schwann cells, PMP22 element FLuc, 24 h; series mostly up to 57.5 µM. In short, it runs like this:
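Rat S16 Schwann cells stably carrying firefly luciferase driven by a PMP22 intronic element, in 10% FBS, treated 24 h at 37 C. ONE-Glo luminescence normalized to PTC124 control and DMSO (0%); curves classed by r2, magnitude and activity.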

The nature of experiment [2]: S16 Schwann cell PMP22 intronic element beta-lactamase assay (AID 624044; calls by dose curve;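 note: 0% = DMSO and -100% = potassium clavulanate positive control; nearly all actives have a fitted effect of over 15% in size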). Conditions: S16 rat Schwann cells, PMP22 element beta-lactamase FRET, 24 h; series mostly up to 38.3 µM. An outline of the steps: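 Rat S16 Schwann cells with beta-Lac driven by a PMP22 intronic element, compound-treated 24 h at 37 °C. LiveBLAzer FRET B/G read: 460 nm normalized to potassium clavulanate vs DMSO; 535 nm FRET as viability; concentration-effect curves classified.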

A short description of experiment [3]: qHTS assay for small molecule activators of the nuclear factor-kappa B (NF-kB) signaling pathway (AID 651749; active = well fitted activation curve with a large enough effect in the signal ratio; the % refers to the signal ratio; note: % of control where 0% means no effect). Conditions: NF-kB-bla ME-180 cells, beta-lactamase FRET ratio, 16 h; active compounds read high. In short, it runs like this:
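Incubation lasted 16 hr at 37C in 5% CO2 after 23 nL compound addition to ME-180 NF-kB-bla cells. Activation appears as beta-lactamase-mediated FRET loss.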

In experiment [4] the target is Glutaminase kidney isoform, mitochondrial (Homo sapiens) (UniProt O94925). Briefly: qHTS for Inhibitors of Glutaminase (GLS): LOPAC Validation (AID 624146).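 Note: glutamate product detected by oxidase and peroxidase coupled Amplex red fluorescence gain; % is set by controls: 0 for no effect and ±100 for the full control effect; nearly all actives have a fitted effect of over 60% in size.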 Conditions: glutaminase enzyme activity inhibition; series mostly up to 46.1 µM. An outline of the steps:
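Compounds were pin-transferred onto hKGA, after which L-glutamine (1 mM solution) and a detection mix of glutamate oxidase, HRP and Amplex Red were added. Initial and 30 min RT fluorescence reads were collected.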
(In general: In qHTS, concentration-response curves come from the screen itself.)

Experiment [5] is described as follows: qHTS of Trypanosoma Brucei Inhibitors: LOPAC Validation (AID 624147). Note: 0% is about no effect. Conditions: purified enzyme assay, luminescence, 45 min; series mostly up to 57.5 µM. In short, it runs like this: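 In this concentration-response screen, enzyme-free wells defined baseline while DMSO plates tracked drift. Each reaction combined TbPYK, substrate, compound and 130 uM ADP for 45 min at room temperature. Kinase-Glo Plus luminescence gave the signal.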

Experiment [6] deals with Glucagon-like peptide 1 receptor (Homo sapiens) (UniProt P43220). Briefly: qHTS of GLP-1 Receptor Agonists: LOPAC Validation (AID 624148).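 Note: 0% is about no effect; higher luminescence signal means agonism.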 Conditions: GLP-1R agonist cell assay; series mostly up to 46.1 µM. An outline of the steps: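 HEK293 cells stably co-expressing GLP-1R and a cAMP-responsive luciferase reporter, plated 12 hours before compound, then incubated 4-6 hr at 37 deg C. Luminescence read 12 min after detection reagent.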
Glucagon-like peptide 1 receptor (Homo sapiens), sequence (P43220 whole entry, looked up): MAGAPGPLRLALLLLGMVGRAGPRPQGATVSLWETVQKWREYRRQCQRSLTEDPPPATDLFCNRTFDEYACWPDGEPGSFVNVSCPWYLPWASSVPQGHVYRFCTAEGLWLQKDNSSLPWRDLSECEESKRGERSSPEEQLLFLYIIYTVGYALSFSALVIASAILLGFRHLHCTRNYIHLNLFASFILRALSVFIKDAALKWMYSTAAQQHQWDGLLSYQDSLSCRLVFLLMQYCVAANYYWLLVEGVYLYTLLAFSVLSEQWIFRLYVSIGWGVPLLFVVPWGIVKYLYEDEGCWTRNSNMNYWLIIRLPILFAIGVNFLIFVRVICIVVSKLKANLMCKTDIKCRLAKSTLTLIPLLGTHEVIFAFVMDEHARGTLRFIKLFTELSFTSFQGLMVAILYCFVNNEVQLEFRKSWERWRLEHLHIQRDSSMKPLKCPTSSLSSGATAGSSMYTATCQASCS

The nature of experiment [7]: qHTS of Nrf2 Activators: LOPAC Validation (AID 624149). Note: 0% is about no effect. Conditions: Nrf2/ARE reporter cell assay; series mostly up to 46.1 µM. An outline of the steps: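 ARE reporter activation measured in AREc32 firefly luciferase cells after 24 hr compound exposure; Steady-Glo luminescence.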
Experiment [8] can be described thus: HTS Assay for Allosteric Antagonists of the Human D2 Dopamine Receptor: Hit Validation in HTRF (AID 624455).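 Note: stable D1 dopamine receptor cell line scored for blocking the D1 response; % is set by controls: 0 for no effect and ±100 for the full control effect.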 Conditions: Cells stably expressing D1 dopamine receptor, inhibition mode; series mostly up to 46.1 µM. In short, it runs like this: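 Signal from an HTRF read-out in D1-expressing stable cells gave hit activity as inhibition of the D1 response.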
(In general: In TR-FRET formats the signal depends on donor and acceptor labels being close together.)

Experiment [9] is described as follows: qHTS assay for small molecule agonists of the antioxidant response element (ARE) signaling pathway (AID 651741; active = well fitted activation curve with a large enough effect in the signal ratio; the % refers to the signal ratio; note: potency is the fitted concentration of half-maximal effect; for activation: % of control where 0% means no effect). The note with it: HepG2 ARE-bla reporter, beta-lactamase FRET ratio, 16 h; series mostly up to 96 µM. An outline of the steps:
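HepG2 ARE-bla cells plated at 2,000 cells/well and incubated 5 h at 37 C/5% CO2 received 23 nL compound in DMSO. After 16 h at 37 C, LiveBLAzer B/G FRET substrate was applied for 2 h at room temperature and fluorescence read.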

Experiment [10] in a line: qHTS assay for small molecule activators of the p53 signaling pathway (AID 651743; active = well fitted activation curve with a large enough effect in the signal ratio, not every such curve was filed as active; the % refers to the signal ratio; note: % of control where 0% means no effect). The note with it: HCT-116 p53RE-bla, beta-lactamase FRET ratio, 16 h; activation: active compounds read high. An outline of the steps:
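HCT-116 p53RE-bla, 4,000 cells/well; 5 h settle; cpd/DMSO 16 h, 37 C; LiveBLAzer B/G 2 h RT; fluorescence intensity.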

Glutaminase kidney isoform, mitochondrial (Homo sapiens), sequence (O94925 whole entry, looked up, canonical isoform): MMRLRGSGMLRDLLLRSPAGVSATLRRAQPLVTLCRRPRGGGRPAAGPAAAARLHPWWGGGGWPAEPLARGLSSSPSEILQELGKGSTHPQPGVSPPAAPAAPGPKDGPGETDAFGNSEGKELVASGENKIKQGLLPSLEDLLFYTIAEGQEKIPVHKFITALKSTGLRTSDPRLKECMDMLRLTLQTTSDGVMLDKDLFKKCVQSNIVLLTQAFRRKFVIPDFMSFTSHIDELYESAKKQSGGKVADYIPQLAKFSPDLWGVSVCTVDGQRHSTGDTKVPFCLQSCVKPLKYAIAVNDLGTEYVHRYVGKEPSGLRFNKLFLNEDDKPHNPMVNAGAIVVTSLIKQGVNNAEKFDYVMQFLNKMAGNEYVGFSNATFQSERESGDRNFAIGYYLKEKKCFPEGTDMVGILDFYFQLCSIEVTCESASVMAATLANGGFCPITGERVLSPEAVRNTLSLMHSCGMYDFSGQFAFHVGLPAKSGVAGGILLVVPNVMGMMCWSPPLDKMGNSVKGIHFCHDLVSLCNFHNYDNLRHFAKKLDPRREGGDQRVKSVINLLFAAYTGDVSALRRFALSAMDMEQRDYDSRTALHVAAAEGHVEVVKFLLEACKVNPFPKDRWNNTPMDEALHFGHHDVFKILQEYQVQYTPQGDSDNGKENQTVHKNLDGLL

With `Clc1ccccc1Cl`, the Potency entry in [1] and in experiment [2] was “inactive” in each case. Moreover, the activation in [3] was -0.0325%.
Regarding `c1cc2c(c(NC3=NCCN3)c1)CCCC2`, the Potency entry in [1] and in experiment [2] was “inactive” throughout.
For the molecule `OC(c1ccccc1)(c1ccccc1)C1CN2CCC1CC2` (centres undefined), the Potency result in experiment [2] was “inactive”.
Consider `Nc1ccc(CCN2CCN(c3cccc(C(F)(F)F)c3)CC2)cc1`, for which the Potency result in experiment [4], in [5], in experiment [7] and in experiment [8] was “inactive” each time. Besides, the molecule was called inactive in experiment [6].
As for `CC1OC1P(=O)(O)O` (centres undefined), the Potency result in experiment [2] and in experiment [4] was “inactive” in each case.
For `CCCN1CCC[C@@H](c2cccc(O)c2)C1`, the Potency result in experiment [4], in [5] and in experiment [7] was “inactive” throughout. In experiment [6], the molecule was called inactive.
Consider `ClC=C(Cl)Cl`, for which the Potency result in experiment [1] and in experiment [9] was “inactive” in each case. Moreover, the activation is -0.563% and 7.22% in [10]; -0.987% and 0.875% in experiment [3].
`N#CN`: the Potency result in experiment [1] and in experiment [9] was “inactive” in each case. Besides, the activation in experiment [3] is 0.422%.
In the case of `N[C@@H](Cn1oc(=O)[nH]c1=O)C(=O)O`, the Potency result in experiment [4], in experiment [5], in experiment [7] and in experiment [8] was “inactive” in each case. Further, in experiment [6], the result was inactive.
As to `[O]=[Cd]`, the Potency entry in [1] and in experiment [9] was “inactive” throughout. The activation in [10] was 1.29%; in [3], -0.74%.
`CN1CCc2cccc(Cl)c2CC1`: the Potency entry in experiment [4], in [5] and in experiment [7] was “inactive” in each case. Further, the molecule was called inactive in experiment [6].
Regarding `O=C1C2CC=CCC2C(=O)N1SC(Cl)(Cl)Cl` (centres undefined), in experiment [1], the Potency was 12.8 µM (active). In addition, the activation in experiment [10] was -1.26% and 18.6%; in experiment [3], -2.11%.
As for `C[C@]12Cc3cn4c(nc3C=C1CCC1C2CC[C@@]2(C)[C@H]1CC[C@@]2(O)C#N)nc1ccccc14` (some centres undefined), the Potency entry in [4], in [5], in experiment [7] and in experiment [8] was “inactive” throughout. For the same molecule, in experiment [6], the outcome was inactive.
For `C[C@]12CCC(=O)C[C@@H]1CC[C@@H]1[C@@H]2CC[C@]2(C)[C@@H](O)CC[C@@H]12`, in [2], the Potency result is “inactive”. Moreover, the Potency in [9] is 24.3 µM (active). The activation was -3.4% and -1.57% in [10]; 1.2% and 0.597% in experiment [3].
